# “And” between values parts separate entries of the source, which are not always exact repeats. Identical values can stand only once. Results filed as inconclusive are left out. Where a structure was tested more than once in an assay, its records may differ in their call. The source made the active and inactive calls. Unless noted, the call rests on the fitted dose curve; in most records, active means well fitted inhibition curve with a large enough effect; inconclusive means small, poorly fitted or top-dose-only effect; inactive means no such curve, though single readings can be large or run the other way. Peptide text beside a SMILES is read from it.
# Columns and labels:
# [1] = qHTS profiling of the MIPE4 collection as inhibitors of Plasmodium falciparum (DD2) proliferation (AID 743345; call rule not given here); conditions: P. falciparum Dd2 in erythrocytes, SYBR Green DNA, 72 h
# Summary of the method: (§1)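 Parasite DNA was quantified by SYBR Green I fluorescence (ex 485, em 535 nm) after overnight lysis in saponin/Triton buffer at room temperature. Cultures at 0.3% parasitemia and 2.5% hematocrit were first exposed to compound for 72 h at 37 C; signals were normalised to artemisinin (0.29 uM) and vehicle wells.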
# [2] = qHTS profiling of the MIPE4 collection as inhibitors of Plasmodium falciparum (DD2) proliferation (Rep 2) (AID 743346; call rule not given here); conditions: P. falciparum Dd2 in erythrocytes, SYBR Green DNA, 72 h
# Summary of the method: as §1
# [3] = qHTS profiling of the MIPE4 collection as inhibitors of Plasmodium falciparum (HB3) proliferation (AID 743347; call rule not given here;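 further: plate controls were DMSO vehicle wells for no effect and artemisinin wells for full effect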); conditions: P. falciparum HB3 in erythrocytes, SYBR Green DNA, 72 h
# Summary of the method: as §1
# [4] = High-throughput drug toxicity screening in the BPDCN cell line Gen2.2 (AID 1224824; call rule not given here;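 further: cells exposed to compounds for 48 h before reading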); conditions: Gen2.2 BPDCN cells; at 45.8 µM (top of the series) unless noted
# Summary of the method: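 Gen2.2 cells, 500 per well in phenol red-free RPMI with 10% FBS, exposed to compounds 48 h at 37 C, 5% CO2; viability by CellTiter-Glo luminescence. Percent activity scaled to DMSO (100%) and 9.2 uM bortezomib final (0%).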
# [5] = High-throughput drug toxicity screening in the BPDCN cell line Cal-1 (AID 1224825; call rule not given here); conditions: Cal-1 BPDCN cell viability, qHTS; at 45.8 µM (top of the series) unless noted
# Summary of the method: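 Percent activity derived from CellTiter-Glo luminescence, scaling DMSO to 100% and 9.2 uM final bortezomib to 0%. BPDCN Cal-1 cells (500/well, RPMI plus 10% FBS) incubated with compounds 48 hours at 37C before reading.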
# [6] = qHTS assay for measurement of the activity of small molecule inhibitors on Zika virus induced Caspase-3 activity in human iPSC derived neural progenitor cells (hNPCs) (AID 1224857); conditions: hNPCs ZIKV-induced caspase-3/7, Caspase-Glo luminescence, 6 h; series mostly up to 45.7 µM; further: nearly all actives have a fitted effect of over 65% in size; further: potency means the concentration at half of the fitted maximal effect
# Summary of the method: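 Cells were plated at 350 per well and grown 16 to 20 hours. Compound pretreatment lasted one hour, after which ZIKV (2 FFU/cell) was added for 6 hours. Percent inhibition was normalized between uninfected and infected controls.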
# [7] = qHTS assay for measurement of the activity of small molecule inhibitors on Zika virus induced Caspase-3 activity in human astrocytoma cells (AID 1224859); conditions: SNB-19 ZIKV-induced caspase-3/7, luminescence, 6 h; series mostly up to 45.7 µM;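 further: plate controls were ZIKV-infected untreated cells for no effect and uninfected cells for full effect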
# Summary of the method: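 Percent inhibition of virus-induced caspase-3/7 signal is calculated against uninfected and ZIKV-infected control cells. Cells are SNB-19, infected at 2 FFU/cell for 6 h after 1 h compound exposure.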
# [8] = qHTS Screen of the MIPE 4.0 Collection Against Ewings Sarcoma (EW8) (AID 1259255); conditions: EW8 Ewing sarcoma viability, CellTiter-Glo, 48 h; series mostly up to 45.8 µM; further: nearly all actives have a fitted effect of over 35% in size; further: potency means the concentration at half of the fitted maximal effect;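 on viability: 100% = DMSO-treated cells and 0% = medium-only wells without cells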
# Summary of the method: (§2)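 CellTiter-Glo luminescence after 48 h compound exposure (titration) gave viability; percent activity used DMSO-treated cells as no inhibition and medium-only wells as full inhibition. Cells grown in RPMI/5% FBS, dosed 4 h post-seeding.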
# [9] = qHTS Screen of the MIPE 4.0 Collection Against Ewings Sarcoma (TC71) (AID 1259253); conditions: TC71 Ewing sarcoma viability, CellTiter-Glo, 48 h; series mostly up to 45.8 µM; further: nearly all actives have a fitted effect of over 40% in size; further: potency means the concentration at half of the fitted maximal effect
# Summary of the method: as §2
# [10] = qHTS Screen of the MIPE 4.0 Collection Against Ewings Sarcoma (RDES) (AID 1259252); conditions: RD-ES Ewing sarcoma viability, CellTiter-Glo, 48 h; series mostly up to 45.8 µM;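 further: 100% = DMSO-treated cells and 0% = medium-only wells without cells; nearly all actives have a fitted effect of over 35% in size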
# Summary of the method: as §2
# [11] = at 28.5 µM (top of the series) unless noted
compound,measurement,setting,value
CCCCN(CCCC)CCC(O)c1cc2c(Cl)cc(Cl)cc2c2cc(C(F)(F)F)ccc12 (centres undefined),"parasite growth remaining, % of DMSO control (lower = more inhibition)",[1]; at 9.64 µM (top of the series),8.22%
same,"parasite growth remaining, % of DMSO control (lower = more inhibition)",[1]; at 28.5 µM (top of the series),7.14%
same,"parasite growth, % of control (lower = inhibition)",[2]; at 9.64 µM (top of the series),11%
same,"parasite growth, % of control (lower = inhibition)",[2]; at 28.5 µM (top of the series),10.3%
same,"growth, % of control",[3]; at 9.64 µM (top of the series),5.69%
same,"growth, % of control",[3]; at 28.5 µM (top of the series),7.8%
NC(=O)Cc1cccc(C(=O)c2ccccc2)c1N,"parasite growth remaining, % of DMSO control (lower = more inhibition)",[1]; [11],98.5%
same,"growth, % of control",[3]; [11],95.3%
same,"cell viability, % of control (lower = more cytotoxic)",[4],108%
same,viability (% of control),[5],114%
same,Potency,[6],inactive
same,Potency,[7],inactive
same,Potency,[8],inactive
COC1=C(OC)C(=O)C(CCCCCCCCCCO)=C(C)C1=O,"parasite growth remaining, % of DMSO control (lower = more inhibition)",[1]; [11],84.8%
same,"parasite growth, % of control (lower = inhibition)",[2]; [11],32.3%
same,"growth, % of control",[3]; [11],73.4%
same,"cell viability, % of control (lower = more cytotoxic)",[4],145%
same,viability (% of control),[5],24.2%
same,Potency,[6],inactive
same,Potency,[7],inactive
Clc1ccc(C(Cn2ccnc2)OCc2c(Cl)cccc2Cl)c(Cl)c1 (centres undefined),"parasite growth remaining, % of DMSO control (lower = more inhibition)",[1]; [11],9.61%
same,"parasite growth, % of control (lower = inhibition)",[2]; [11],14.8%
same,"growth, % of control",[3]; [11],7.46%
same,"cell viability, % of control (lower = more cytotoxic)",[4],327%
same,viability (% of control),[5],63.4%
same,Potency,[6],inactive
same,Potency,[7],inactive
COc1cc(C(C)=O)ccc1OCCCN1CCC(c2noc3cc(F)ccc23)CC1,"parasite growth remaining, % of DMSO control (lower = more inhibition)",[1]; [11],54.6%
same,"parasite growth, % of control (lower = inhibition)",[2]; [11],40.6%
same,"growth, % of control",[3]; [11],54.6%
same,"cell viability, % of control (lower = more cytotoxic)",[4],69.7%
same,viability (% of control),[5],52.5%
same,Potency,[6],inactive
same,Potency,[7],inactive
C[C@H](Cc1ccc(O)c(O)c1)[C@@H](C)Cc1ccc(O)c(O)c1,"parasite growth remaining, % of DMSO control (lower = more inhibition)",[1]; [11],17.2%
same,"parasite growth, % of control (lower = inhibition)",[2]; [11],16.4%
same,"growth, % of control",[3]; [11],20.7%
same,"cell viability, % of control (lower = more cytotoxic)",[4],7.79%
same,viability (% of control),[5],5.77%
same,Potency,[6],inactive and 26.4 µM (active)
same,Potency,[7],inactive
same,Potency,[9],13.2 µM (active)
same,Potency,[8],16.6 µM (active)
C=CCc1cc(OC)c(O)c(C(=O)NCCO)c1,"cell viability, % of control (lower = more cytotoxic)",[4],134%
same,viability (% of control),[5],128%
same,Potency,[6],inactive
same,Potency,[7],inactive
same,Potency,[8],inactive
Cc1nccn1CC1CCc2c(c3ccccc3n2C)C1=O (centres undefined),"parasite growth remaining, % of DMSO control (lower = more inhibition)",[1]; [11],80.4%
same,"parasite growth, % of control (lower = inhibition)",[2]; [11],40.2%
same,"growth, % of control",[3]; [11],54.5%
same,"cell viability, % of control (lower = more cytotoxic)",[4],105%
same,viability (% of control),[5],92.7%
same,Potency,[6],inactive
same,Potency,[7],inactive
same,Potency,[9],16.6 µM (active)
same,Potency,[8],inactive
Cc1nc(Nc2ncc(C(=O)Nc3c(C)cccc3Cl)s2)cc(N2CCN(CCO)CC2)n1,"parasite growth remaining, % of DMSO control (lower = more inhibition)",[1]; [11],65.3%
same,"parasite growth, % of control (lower = inhibition)",[2]; [11],17.6%
same,"growth, % of control",[3]; [11],3.03%
same,"cell viability, % of control (lower = more cytotoxic)",[4],74.9%
same,viability (% of control),[5],11.7%
same,Potency,[6],inactive
same,Potency,[7],inactive
same,Potency,[8],20.9 µM (active)
CC(C)c1ccc2c(c1)c(SC(C)(C)C)c(CC(C)(C)C(=O)O)n2Cc1ccc(Cl)cc1,"parasite growth remaining, % of DMSO control (lower = more inhibition)",[1]; [11],42.3%
same,"parasite growth, % of control (lower = inhibition)",[2]; [11],22%
same,"growth, % of control",[3]; [11],11.8%
same,"cell viability, % of control (lower = more cytotoxic)",[4],111%
same,viability (% of control),[5],119%
same,Potency,[6],inactive
same,Potency,[7],inactive
same,Potency,[9],20.9 µM (active)
CC1Cc2ccccc2N1NC(=O)c1ccc(Cl)c(S(N)(=O)=O)c1 (centres undefined),"growth, % of control",[3]; [11],48.2%
same,"cell viability, % of control (lower = more cytotoxic)",[4],106%
same,viability (% of control),[5],104%
same,Potency,[6],inactive
same,Potency,[7],inactive
same,Potency,[9],20.9 µM (active)
COC(=O)[C@H](Cc1ccccc1)NC(=O)[C@@H](N)CC(=O)O (H-Asp-Phe-OMe),"parasite growth remaining, % of DMSO control (lower = more inhibition)",[1]; [11],22.1%
same,"parasite growth, % of control (lower = inhibition)",[2]; [11],118%
same,"growth, % of control",[3]; [11],107%
same,"cell viability, % of control (lower = more cytotoxic)",[4],280%
same,viability (% of control),[5],114%
same,Potency,[6],inactive
same,Potency,[7],inactive
CC(=O)Nc1ccc(O)cc1,"cell viability, % of control (lower = more cytotoxic)",[4],105%
same,viability (% of control),[5],33.3%
same,Potency,[7],inactive
same,Potency,[10],inactive
same,Potency,[9],inactive
CCc1nc(N)nc(N)c1-c1ccc(Cl)cc1,"parasite growth remaining, % of DMSO control (lower = more inhibition)",[1]; [11],83.6%
same,"parasite growth, % of control (lower = inhibition)",[2]; [11],85.4%
same,"growth, % of control",[3]; [11],18.1%
same,"cell viability, % of control (lower = more cytotoxic)",[4],136%
same,viability (% of control),[5],37.1%
same,Potency,[6],inactive
same,Potency,[7],inactive
same,Potency,[9],1.32 µM (active)
Clc1ccc(C(Cn2ccnc2)OCc2ccsc2Cl)c(Cl)c1 (centres undefined),"parasite growth remaining, % of DMSO control (lower = more inhibition)",[1]; [11],7.57%
same,"parasite growth, % of control (lower = inhibition)",[2]; [11],15.9%
same,"growth, % of control",[3]; [11],8.47%
same,"cell viability, % of control (lower = more cytotoxic)",[4],75.4%
same,viability (% of control),[5],32.2%
same,Potency,[6],inactive
same,Potency,[7],inactive
CC(S)C(=O)NCC(=O)O (centres undefined),"parasite growth remaining, % of DMSO control (lower = more inhibition)",[1]; [11],123%
same,"parasite growth, % of control (lower = inhibition)",[2]; [11],91.7%
same,"growth, % of control",[3]; [11],95.5%
same,"cell viability, % of control (lower = more cytotoxic)",[4],104%
same,viability (% of control),[5],100%
same,Potency,[6],inactive
same,Potency,[7],inactive
same,Potency,[8],inactive
Nc1cc(C(Cl)=C(Cl)Cl)c(S(N)(=O)=O)cc1S(N)(=O)=O,"parasite growth remaining, % of DMSO control (lower = more inhibition)",[1]; [11],102%
same,"parasite growth, % of control (lower = inhibition)",[2]; [11],142%
same,"growth, % of control",[3]; [11],98.3%
same,"cell viability, % of control (lower = more cytotoxic)",[4],360%
same,viability (% of control),[5],106%
same,Potency,[6],inactive
same,Potency,[7],inactive
same,Potency,[8],inactive
O=C1CCc2ccc(OCCCCN3CCN(c4cccc(Cl)c4Cl)CC3)cc2N1,"parasite growth remaining, % of DMSO control (lower = more inhibition)",[1]; [11],65.1%
same,"parasite growth, % of control (lower = inhibition)",[2]; [11],53.7%
same,"growth, % of control",[3]; [11],62.9%
same,"cell viability, % of control (lower = more cytotoxic)",[4],498%
same,viability (% of control),[5],110%
same,Potency,[6],inactive
same,Potency,[7],inactive
CN(C)c1ccc(O)c2c1C[C@H]1C[C@H]3[C@H](N(C)C)C(=O)C(C(N)=O)=C(O)[C@@]3(O)C(=O)C1=C2O,"parasite growth remaining, % of DMSO control (lower = more inhibition)",[1]; [11],9.85%
same,"parasite growth, % of control (lower = inhibition)",[2]; [11],6.85%
same,"growth, % of control",[3]; [11],6.27%
same,"cell viability, % of control (lower = more cytotoxic)",[4],77.4%
same,viability (% of control),[5],80%
same,Potency,[6],inactive
same,Potency,[7],inactive
same,Potency,[9],4.69 µM (active)
CN(C)[C@@H](CCOc1cccc2ccccc12)c1ccccc1,"parasite growth remaining, % of DMSO control (lower = more inhibition)",[1]; [11],14.4%
same,"growth, % of control",[3]; [11],15.2%
same,"cell viability, % of control (lower = more cytotoxic)",[4],165%
same,viability (% of control),[5],78.2%
same,Potency,[6],inactive
same,Potency,[7],inactive
same,Potency,[9],26.4 µM (active)

# From PubChem BioAssay (NCATS)
